# Measured values as given in the supplement of paper PMC8728848.
# This excerpt belongs to a sample that is enriched for the strongest signals.
# Tests used:
# Experiment in all cases: glycan array binding signal (z-score within array); higher = stronger binding
# Conditions in all cases: glycan notation: IUPAC condensed, linker removed
# [1] = biological target: Fuc(a1-2)Gal(b1-4)[Fuc(a1-3)]GlcNAc(b1-3)Gal(b1-4)[Fuc(a1-3)]GlcNAc
# Method in brief: (§1)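 Glycan array data came from 3228 arrays in the Consortium for Functional Glycomics database, and only arrays with an available protein sequence were kept. Glycan names were put into IUPAC-condensed notation, and columns mapping to the same glycan were averaged. The binding signal is a within-array Z-score, averaged across arrays of one protein sequence run at different concentrations or buffers and across linkers. A negative Z-score can be read as non-binding.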
# [2] = biological target: Fuc(a1-2)[Gal(a1-3)]Gal(b1-3)GalNAc(b1-3)Gal(a1-4)Gal(b1-4)Glc
# Method in brief: as §1
# [3] = biological target: Fuc(a1-2)[Gal(a1-3)]Gal(b1-4)GlcNAc(b1-2)Man(a1-3)[Fuc(a1-2)[Gal(a1-3)]Gal(b1-4)GlcNAc(b1-2)Man(a1-6)]Man(b1-4)GlcNAc(b1-4)[Fuc(a1-6)]GlcNAc
# Method in brief: as §1
# [4] = biological target: Fuc(a1-2)[Gal(a1-3)]Gal(b1-4)GlcNAc(b1-3)GalNAc
# Method in brief: as §1
# [5] = biological target: Fuc(a1-2)[GalNAc(a1-3)]Gal(b1-3)GlcNAc(b1-2)Man(a1-3)[Fuc(a1-2)[GalNAc(a1-3)]Gal(b1-3)GlcNAc(b1-2)Man(a1-6)]Man(b1-4)GlcNAc(b1-4)[Fuc(a1-6)]GlcNAc
# Method in brief: as §1
# [6] = biological target: Fuc(a1-2)[GalNAc(a1-3)]Gal(b1-4)GlcNAc(b1-2)Man(a1-3)[Fuc(a1-2)[GalNAc(a1-3)]Gal(b1-4)GlcNAc(b1-2)Man(a1-6)]Man(b1-4)GlcNAc(b1-4)[Fuc(a1-6)]GlcNAc
# Method in brief: as §1
# [7] = biological target: Fuc(a1-2)[GalNAc(b1-3)]Gal
# Method in brief: as §1
# [8] = biological target: Fuc(a1-4)GlcNAc
# Method in brief: as §1
# [9] = biological target: Gal(a1-3)Gal
# Method in brief: as §1
# [10] = biological target: Gal(a1-3)Gal(b1-4)GlcNAc(b1-2)Man(a1-3)[Gal(a1-3)Gal(b1-4)GlcNAc(b1-2)Man(a1-6)]Man(b1-4)GlcNAc(b1-4)GlcNAc
# Method in brief: as §1
# [11] = biological target: Gal(b1-3)GlcNAc(b1-3)Gal(b1-4)GlcNAc(b1-6)[Gal(b1-3)GlcNAc(b1-3)]Gal(b1-4)Glc
# Method in brief: as §1
# [12] = biological target: Gal(b1-3)GlcNAc(b1-3)Gal(b1-4)[Fuc(a1-3)]GlcNAc
# Method in brief: as §1
# [13] = biological target: Gal(b1-3)[Fuc(a1-4)]GlcNAc
# Method in brief: as §1
# [14] = biological target: Gal(b1-4)GlcNAc(b1-2)Man(a1-3)[Gal(b1-4)GlcNAc(b1-2)Man(a1-6)]Man(b1-4)GlcNAc(b1-4)GlcNAc
# Method in brief: as §1
# [15] = biological target: Gal(b1-4)GlcNAc(b1-3)Gal(b1-4)GlcNAc(b1-2)Man(a1-3)[Gal(b1-4)GlcNAc(b1-3)Gal(b1-4)GlcNAc(b1-2)Man(a1-6)]Man(b1-4)GlcNAc(b1-4)GlcNAc
# Method in brief: as §1
# [16] = biological target: Gal(b1-4)GlcNAc(b1-3)Gal(b1-4)GlcNAc(b1-2)Man(a1-3)[Gal(b1-4)GlcNAc(b1-3)Gal(b1-4)GlcNAc(b1-2)Man(a1-6)]Man(b1-4)GlcNAc(b1-4)[Fuc(a1-6)]GlcNAc
# Method in brief: as §1
# [17] = biological target: Gal(b1-4)GlcNAc(b1-3)Gal(b1-4)GlcNAc(b1-3)Gal(b1-4)GlcNAc(b1-2)[Gal(b1-4)GlcNAc(b1-3)Gal(b1-4)GlcNAc(b1-3)Gal(b1-4)GlcNAc(b1-6)]Man(a1-6)[Gal(b1-4)GlcNAc(b1-3)Gal(b1-4)GlcNAc(b1-3)Gal(b1-4)GlcNAc(b1-2)Man(a1-3)]Man(b1-4)GlcNAc(b1-4)[Fuc(a1-6)]GlcNAc
# Method in brief: as §1
# [18] = biological target: Gal(b1-4)GlcNAc(b1-3)Gal(b1-4)GlcNAc(b1-3)Gal(b1-4)GlcNAc(b1-3)Gal(b1-4)GlcNAc(b1-2)Man(a1-3)[Gal(b1-4)GlcNAc(b1-3)Gal(b1-4)GlcNAc(b1-3)Gal(b1-4)GlcNAc(b1-3)Gal(b1-4)GlcNAc(b1-2)Man(a1-6)]Man(b1-4)GlcNAc(b1-4)[Fuc(a1-6)]GlcNAc
# Method in brief: as §1
# [19] = biological target: Gal(b1-4)GlcNAc(b1-3)Gal(b1-4)GlcNAc(b1-3)Gal(b1-4)GlcNAc(b1-3)Gal(b1-4)GlcNAc(b1-3)Gal(b1-4)GlcNAc(b1-2)Man(a1-3)[Gal(b1-4)GlcNAc(b1-3)Gal(b1-4)GlcNAc(b1-3)Gal(b1-4)GlcNAc(b1-3)Gal(b1-4)GlcNAc(b1-3)Gal(b1-4)GlcNAc(b1-2)Man(a1-6)]Man(b1-4)GlcNAc(b1-4)GlcNAc
# Method in brief: as §1
# [20] = biological target: Gal(b1-4)GlcNAc(b1-3)Gal(b1-4)GlcNAc(b1-3)Gal(b1-4)GlcNAc(b1-3)Gal(b1-4)GlcNAc(b1-3)Gal(b1-4)GlcNAc(b1-2)Man(a1-3)[Gal(b1-4)GlcNAc(b1-3)Gal(b1-4)GlcNAc(b1-3)Gal(b1-4)GlcNAc(b1-3)Gal(b1-4)GlcNAc(b1-3)Gal(b1-4)GlcNAc(b1-2)Man(a1-6)]Man(b1-4)GlcNAc(b1-4)[Fuc(a1-6)]GlcNAc
# Method in brief: as §1
# [21] = biological target: Gal(b1-4)GlcNAc(b1-3)Gal(b1-4)GlcNAc(b1-3)Gal(b1-4)GlcNAc(b1-3)Gal(b1-4)GlcNAc(b1-3)Gal(b1-4)GlcNAc(b1-3)Gal(b1-4)GlcNAc(b1-2)Man(a1-3)[Gal(b1-4)GlcNAc(b1-3)Gal(b1-4)GlcNAc(b1-3)Gal(b1-4)GlcNAc(b1-3)Gal(b1-4)GlcNAc(b1-3)Gal(b1-4)GlcNAc(b1-3)Gal(b1-4)GlcNAc(b1-2)Man(a1-6)]Man(b1-4)GlcNAc(b1-4)GlcNAc
# Method in brief: as §1
# [22] = biological target: Gal(b1-4)GlcNAc(b1-6)GalNAc
# Method in brief: as §1
# [23] = biological target: Gal3S(b1-4)Glc6S
# Method in brief: as §1
# [24] = biological target: Gal6S(b1-4)GlcNAc
# Method in brief: as §1
# [25] = biological target: Gal6S(b1-4)GlcNAc6S
# Method in brief: as §1
# [26] = biological target: GalNAc(a1-3)Gal
# Method in brief: as §1
# [27] = biological target: Glc(a1-4)Glc
# Method in brief: as §1
# [28] = biological target: GlcA(b1-3)Gal
# Method in brief: as §1
# [29] = biological target: GlcNAc(a1-4)Gal(b1-4)GlcNAc(b1-3)Gal(b1-4)Glc
# Method in brief: as §1
# [30] = biological target: GlcNAc(a1-6)Gal(b1-4)GlcNAc
# Method in brief: as §1
binder,measurement,setting,value
SP15308B-bot-339-22-339 (Bacteroides ovatus) (protein) NEWEDEQYEQYVSFKAPIASGSDGVTTIYVRYKDNGKVTYQLPIIVSGSTVNSQDRDIHIAVDKDTLKTLNIERFSLYRPELWYTEMEEDKYEFPETVHIPAGSCVELLNIDFNLQDIDMLEKWVLPLTIVDDGSYAYQSHPRKNYAKALLKVVPFNNYSGSYTASSMKVYTYINGKPDTNARTTDKRTGYVVDNNSIFFYAGLINEDMDKDMRKKYKINVHFKEDGTLDMKQDDPSNEMEFELIGTPTYSSTSVMDATRPYLERRYVQIMFEYDFQDFTYGGSGTEVIPIKYRVAGSMTLLRNINTQIPDEDQQIEW,glycan array binding signal (z-score),[1],-0.601
same,glycan array binding signal (z-score),[2],-0.087
same,glycan array binding signal (z-score),[3],0.241
same,glycan array binding signal (z-score),[4],-0.515
same,glycan array binding signal (z-score),[5],-0.323
same,glycan array binding signal (z-score),[6],-0.388
same,glycan array binding signal (z-score),[7],0.15
same,glycan array binding signal (z-score),[8],2.58
same,glycan array binding signal (z-score),[9],0.449
same,glycan array binding signal (z-score),[10],3.88
same,glycan array binding signal (z-score),[11],-0.129
same,glycan array binding signal (z-score),[12],-0.548
same,glycan array binding signal (z-score),[13],-0.425
same,glycan array binding signal (z-score),[14],-0.534
same,glycan array binding signal (z-score),[15],2.8
same,glycan array binding signal (z-score),[16],2.57
same,glycan array binding signal (z-score),[17],2.24
same,glycan array binding signal (z-score),[18],7.12
same,glycan array binding signal (z-score),[19],1.84
same,glycan array binding signal (z-score),[20],0.658
same,glycan array binding signal (z-score),[21],6.94
same,glycan array binding signal (z-score),[22],0.182
same,glycan array binding signal (z-score),[23],-0.337
same,glycan array binding signal (z-score),[24],1.87
same,glycan array binding signal (z-score),[25],-0.252
same,glycan array binding signal (z-score),[26],3.52
same,glycan array binding signal (z-score),[27],0.066
same,glycan array binding signal (z-score),[28],0.229
same,glycan array binding signal (z-score),[29],-0.022
same,glycan array binding signal (z-score),[30],-0.154
